Source: PubChem BioAssay AID364 (The Scripps Research Institute Molecular Screening Center, 2006)
Screen size: about 3,300 compounds; about 50 (2%) were called active.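 The calls were made as follows: active = concentration giving half-maximal inhibition at or below 20 micromolar; inactive = half-maximal concentration above 20 micromolar, or not dose tested.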 Only a sample is shown. Measured potencies and affinities stand elsewhere.

Test: Jurkat cell viability reduction – Jurkat E6.1, NIH starter set, primary screen (AID 364);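 also: 100% = cells treated with 4 µM doxorubicin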
Details: Jurkat E6.1 viability, ATP luminescence, 48 h; at 4 µM; hits give high values

Row | SMILES | inhibition
1 | c1ccc(OCc2nn3c(-c4cccnc4)nnc3s2)cc1 | -5.4% (inactive)
2 | CN(Cc1ccccc1)c1ncnc2ccc(Br)cc12 | 7.2% (inactive)
3 | Oc1ccccc1-c1nc(NCc2ccco2)c2ccccc2n1 | -6.1% (inactive)
4 | Clc1ccc(-n2ncc3c(NCc4ccccn4)ncnc32)cc1 | 5.5% (inactive)
5 | Clc1ccc(-n2ncc3c(NCc4cccs4)ncnc32)cc1 | 18.1% (inactive)
6 | c1ccc(N2CCN(c3nc(NCc4ccco4)c4ccccc4n3)CC2)cc1 | 2.5% (inactive)
7 | CCN(CC)CCCn1c(C)cc2c(c1=O)C(c1ccc(OC)c(OC)c1OC)C(C#N)=C(N)O2 (centres undefined) | 1.4% (inactive)
8 | CCCOc1cccc(C2/C(=C(/O)c3ccccc3)C(=O)C(=O)N2CCN(C)C)c1 (centres undefined) | 2.5% (inactive)
9 | O=C(c1coc(=O)c(Br)c1)N1CCOCC1 | 7.3% (inactive)
10 | COc1cccc(-c2nc(N3CCCCC3C)c3ccccc3n2)c1O (centres undefined) | -2% (inactive)
11 | Cc1nc(NS(=O)(=O)c2ccccc2)sc1NC(=O)OCCN(C)C | 9.6% (inactive)
12 | COC(=O)C1=C(N)Oc2cc(C)oc(=O)c2C1c1ccncc1 (centres undefined) | -9.1% (inactive)
13 | O=C(O)CCc1nn2cc(-c3ccccc3)nc2[nH]c1=O | -5.8% (inactive)
14 | Cc1cc(C)n(CC(=O)c2ccccc2)c(=O)c1C#N | -17.6% (inactive)
15 | O=c1[nH]c2sc3c(c2c(=O)n1Cc1ccccc1)CCC3 | 1.3% (inactive)
16 | COc1cccc(C2=CC(c3ccc(N(C)C)cc3)n3nnnc3N2)c1 (centres undefined) | -9.6% (inactive)
17 | COc1ccc(C2=CC(c3cccc(OC)c3)n3nnnc3N2)cc1 (centres undefined) | -8.6% (inactive)
18 | Cc1nc(SC2C=CS(=O)(=O)C2)n[nH]1 (centres undefined) | -8.6% (inactive)
19 | CCCCNC1=C(Br)C(=O)CC(C)(C)C1 | -3.7% (inactive)
20 | Cn1c(Cn2cnc3ccccc32)nc2ccccc21 | 2.8% (inactive)
21 | CC(C(=O)N1CCOCC1)N1C(=O)c2ccccc2C1=O (centres undefined) | -0.7% (inactive)
22 | OCCNc1ncnc2c1c(-c1ccccc1)c(-c1ccccc1)n2Cc1ccco1 | 11.5% (inactive)
23 | O=c1c(C=NCCCn2ccnc2)c(-c2ccccc2)[nH]n1-c1nc2ccccc2s1 | -4.4% (inactive)
24 | CCCOc1cccc(CN2CCCCC2c2cccnc2)c1 (centres undefined) | 0.8% (inactive)
25 | CNC(=O)C1CC(=O)N(Cc2ccccc2)C(=Nc2ccc(OC)cc2)S1 (centres undefined) | -6.1% (inactive)

Row | SMILES | inhibition
26 | CCCCOC(=O)CCc1nc2ccccc2[nH]1 | 0.2% (inactive)
27 | CCOc1ccc2nc(SCC(=O)Nc3ncccn3)[nH]c2c1 | -1.3% (inactive)
28 | CCCCOC(=O)Nc1ccc(S(=O)(=O)Nc2nc(C)cc(C)n2)cc1 | 6.7% (inactive)
29 | COCCNc1oc(-c2ccc(Cl)cc2)nc1C#N | 2.9% (inactive)
30 | CCN(CC)CCCN1C(=O)C(=O)/C(=C(/O)c2ccc(C)cc2)C1c1ccccn1 (centres undefined) | -5.6% (inactive)
31 | CCCNc1ncnc2c1cnn2-c1ccc(OC)cc1 | -3.3% (inactive)
32 | CCOc1ccc(CC2CC(=O)NC2=O)cc1 (centres undefined) | -9.7% (inactive)
33 | Cc1cn([C@H]2C[C@H](N=[N+]=[N-])[C@@H](CO)O2)c(=O)[nH]c1=O | 0.1% (inactive)
34 | Cc1cn([C@H]2C=C[C@@H](CO)O2)c(=O)[nH]c1=O | -6.6% (inactive)
35 | Cn1cc(C(=O)NCN2CCCCC2)c2ccccc21 | -0.4% (inactive)
36 | CC(C)c1nc(NCC2CCCO2)c(C#N)c2c1COC(C)(C)C2 (centres undefined) | 9.3% (inactive)
37 | Nc1nnnn1/N=C/c1ccco1 | 8% (inactive)
38 | CCc1nc(N2CCCC2)c(C#N)c2c1CCCC2 | 2.4% (inactive)
39 | COc1ccc(Nc2oc(-c3cccs3)nc2C#N)cc1 | 9.1% (inactive)
40 | COc1ccc(N2CC(=O)N(c3ccc(OC)c(OC)c3)CC2=O)cc1OC | -0.2% (inactive)
41 | O=C1CCCN1c1ccc(S(=O)(=O)NCc2ccco2)cc1 | 7.4% (inactive)
42 | NC(=O)c1cc(-c2ccccc2)nc(Oc2ccccc2)n1 | 16.2% (inactive)
43 | CC(C)Oc1ccc(/C(O)=C2/C(=O)C(=O)N(CCN3CCOCC3)C2c2ccccc2)cc1 (centres undefined) | -8.3% (inactive)
44 | CCOc1cc(CN2CCOCC2)cc(C(C)=O)c1 | 3.2% (inactive)
45 | Cn1c(N)c(C#N)c(C#N)c1-c1ccccc1 | -0.9% (inactive)
46 | CCCCCOC(=O)Cc1c(C)nc(-c2ccccc2)[nH]c1=O | 3.9% (inactive)
47 | COc1ccc(C(O)C(CN2CCOCC2)c2ccccc2)cc1 (centres undefined) | -2.1% (inactive)
48 | COc1ccc(C(=O)CCN2CCCCCC2)cc1 | -4.7% (inactive)
49 | CCCCCCSC1=C(C#N)C(c2ccccc2)CC(=O)N1 (centres undefined) | -7% (inactive)
50 | C=C(C)CSC1=C(C#N)C(c2ccsc2)CC(=O)N1 (centres undefined) | 8.6% (inactive)

Row | SMILES | inhibition
51 | CN1C2C=C3C(C#N)=C(N)C(C#N)(C#N)[C@@H](c4ccc(Cl)cc4)[C@@H]3C1CC2 (some centres undefined) | 1.6% (inactive)
52 | CCOc1cccc(C2C(C#N)=C(N)Oc3cc(C)oc(=O)c32)c1OCC (centres undefined) | -9.9% (inactive)
53 | O=C(NCc1cccnc1)NC(C(F)(F)F)C(F)(F)F | -8.9% (inactive)
54 | O=C(NCC(F)(F)F)Nc1nnc(C(F)(F)F)s1 | -6.7% (inactive)
55 | CC(NC(=O)Nc1nccs1)(C(F)(F)F)C(F)(F)F | -6.2% (inactive)
56 | CCC(NC(=O)Nc1nccs1)(C(F)(F)F)C(F)(F)F | -5% (inactive)
57 | CCSc1nnc(NC(=O)NC(CC)(C(F)(F)F)C(F)(F)F)s1 | -11.5% (inactive)
58 | COCCCn1c(C)nc2c(c1=O)c1nc3ccccc3nc1n2CCc1ccccc1 | 4.1% (inactive)
59 | CC1CCCCN1C(=O)C12CCC(C)(/C(=N/O)C1)C2(C)C (centres undefined) | -9.3% (inactive)
60 | CCOC(=O)C1=C(N)c2ccccc2CC1C(C)C (centres undefined) | 7% (inactive)
61 | COc1cc(C2C(C#N)=C(N)Oc3cc(C)n(CCN4CCOCC4)c(=O)c32)cc(OC)c1OC (centres undefined) | -2.9% (inactive)
62 | COc1cccc(C2C(C#N)=C(N)Oc3cc(C)[nH]c(=O)c32)c1OC (centres undefined) | 7.3% (inactive)
63 | COc1ccc(-c2cc3nc4n(c(=O)c3s2)CCOC4)cc1 | 4.7% (inactive)
64 | COc1cc(NC(=O)NC(C)(C(F)(F)F)C(F)(F)F)cc(OC)c1OC | -6.8% (inactive)
65 | OCCOCCNc1ncnc2c1cnn2-c1ccc(Cl)cc1 | 3.8% (inactive)
66 | CN1CCN(c2c3c(c(C#N)c4nc5ccccc5n24)CCCC3)CC1 | 4.7% (inactive)
67 | CCOC(=O)C1Cc2c([nH]c3ccccc23)C(C)N1 (centres undefined) | -10.3% (inactive)
68 | Cc1cc(NC(CC(C)C)C(=O)O)nc(Cc2ccccc2)n1 (centres undefined) | 0.4% (inactive)
69 | CC1(C2(O)CC(c3ccccc3)ON2)CCCCC1 (centres undefined) | 13.9% (inactive)
70 | CC1CN(C2CCN(S(=O)(=O)c3ccccc3)CC2)CC(C)O1 (centres undefined) | 7.8% (inactive)
71 | C(=N\n1cnnc1)/c1ccccn1 | -0.2% (inactive)
72 | CCOC(=O)CC(=O)CSc1nc(N)c(C#N)c(-c2ccc(Cl)cc2)c1C#N | 9.6% (inactive)
73 | Cc1cc(-c2cc(-c3ccc(Cl)cc3)nc(N)c2C#N)co1 | 7.7% (inactive)
74 | CC(=O)c1c(OCC(=O)O)ccc2c(C)cc(=O)oc12 | 6.9% (inactive)
75 | c1ccc2c(c1)[nH]c1c(N3CCSCC3)ncnc12 | 29.6% (inactive)

Row | SMILES | inhibition
76 | c1ccc(CN2CCN(c3ncnc4c3[nH]c3ccccc34)CC2)cc1 | 28.5% (inactive)
77 | Cc1cc(=O)oc(C)c1C(=O)N1CCN(C)CC1 | -1% (inactive)
78 | CN(C)CCCN1C(=O)C(O)=C(C(=O)c2cc3ccccc3o2)C1c1ccccc1 (centres undefined) | 0% (inactive)
79 | Nc1ccc2oc3ncccc3c(=O)c2c1 | -1.7% (inactive)
80 | CC(C)Oc1ccc(/C(O)=C2/C(=O)C(=O)N(CCN(C)C)C2c2ccco2)cc1 (centres undefined) | 5.7% (inactive)
81 | Cc1ccc2[nH]c3c(N4CCN(Cc5ccc6c(c5)OCO6)CC4)ncnc3c2c1 | 18.7% (inactive)
82 | COc1ccc2[nH]c3c(N4CCN(Cc5ccc6c(c5)OCO6)CC4)ncnc3c2c1 | -0.5% (inactive)
83 | Fc1ccc2[nH]c3c(N4CCN(c5ccccc5)CC4)ncnc3c2c1 | 28.7% (inactive)
84 | COc1cccc(N2CCN(c3ncnc4c3[nH]c3ccccc34)CC2C)c1 (centres undefined) | 22.3% (inactive)
85 | N#CCCSCc1ccc(OCC(=O)O)cc1 | -5.7% (inactive)
86 | CCn1cc(C(=O)NCc2ccco2)c(=O)c2cc(F)c(N3CCN(C(=O)c4ccco4)CC3)cc21 | 7.2% (inactive)
87 | Cc1cc(C)n(C(=O)CNC(=O)c2cccs2)n1 | 2.3% (inactive)
88 | CCc1ccccc1NC(=O)CSC1=C(C#N)C(c2ccc(O)c(OC)c2)C2=C(CCCC2=O)N1 (centres undefined) | -3.3% (inactive)
89 | N#CC1=C(SCc2ccccc2)NC2=C(C(=O)CCC2)C1c1ccc2c(c1)OCO2 (centres undefined) | 13.1% (inactive)
90 | CCN(CC)C(=O)CSC1=C(C#N)C(c2ccco2)C(C(=O)OCCOC)=C(C)N1 (centres undefined) | -2.1% (inactive)
91 | CCc1ccc(NC(=O)CSC2=C(C#N)C(c3ccco3)C3=C(CCCC3=O)N2)cc1 (centres undefined) | 3.5% (inactive)
92 | Cc1ccc(NC(=O)CSC2=C(C#N)C(c3ccco3)C3=C(CCCC3=O)N2)cc1 (centres undefined) | 6.6% (inactive)
93 | COCCOC(=O)C1=C(C)NC(SCC(=O)NC(C)(C)C)=C(C#N)C1c1ccco1 (centres undefined) | 9.1% (inactive)
94 | COc1ccccc1NC(=O)C1=C(C)NC(SCC(=O)c2ccc(C)cc2)=C(C#N)C1c1ccco1 (centres undefined) | -6.6% (inactive)
95 | CCCCc1ccc(NC(=O)CSC2=C(C#N)C(c3ccco3)C3=C(CCCC3=O)N2)cc1 (centres undefined) | -2.5% (inactive)
96 | Cc1cc(CCC(=O)O)c(C)cc1CCC(=O)O | -4.4% (inactive)
97 | NS(=O)(=O)c1ccc(-c2ccc(C=NC3CCS(=O)(=O)C3)o2)cc1 (centres undefined) | 10.2% (inactive)
98 | O=C(C1CCCCC1)N1CCCn2c1nc1ccccc12 | 1.8% (inactive)
99 | O=C1C2CC=C(Cl)CC2C(=O)N1CNc1ccccn1 (centres undefined) | -4.2% (inactive)
